Here are results for 15 molecules from PubChem BioAssay (NCATS).

Molecules are shown by their SMILES. Calls of active or inactive are those of the source. No rule for the calls is given here.

The conditions of this experiment: Ebola virus entry assay, reporter ratio channel; Channel type: primary.
On to `CCN1CCCC(OC(=O)C(c2ccccc2)c2ccccc2)C1` (stereo not given), for which the AC50 was 20 µM (active). For the molecule `CCNC(=O)N1CCN(CCCC(c2ccc(F)cc2)c2ccc(F)cc2)CC1`, the AC50 is 11.2 µM (active). `c1ccc(C(O[C@H]2CCCN(CCc3ccc4c(c3)OCO4)C2)c2ccccc2)cc1`: the AC50 is 25.1 µM (active).

On to `CCCCCCCCCCCCCCNCCO`, for which the AC50 is 12.6 µM (active).

Regarding `Cc1ccc([N+](=O)[O-])[c]2c1[O][Hg]2`, the AC50 is 0.708 µM (active).

With `c1ccc2c(c1)Sc1ccccc1N2CC1CN2CCC1CC2` (stereo not given), the AC50 was 3.98 µM (active). Regarding `Cc1c(Cl)c(=O)oc2cc(OP(=O)(OCCCl)OCCCl)ccc12`, the outcome was inactive. Turning to `COc1cc(C[C@@H](C)N)c(OC)cc1C`, the AC50 is 35.5 µM (active). `CCC(=O)C(CCN(C)C)(c1ccccc1)c1ccccc1`: the AC50 is 31.6 µM (active).

For the molecule `CCN1C(=O)c2ccccc2C1Nc1ccc(OCCN2CCCCC2)cc1` (stereo not given), the AC50 was 15.8 µM (active). `CN1CCC(=C2c3ccccc3CC(=O)c3sccc32)CC1`: the concentration at half-maximal activity (AC50) is 28.2 µM (active). As to `CCc1cccc(N(C)C(N)=Nc2cccc3ccccc23)c1`, the AC50 is 14.1 µM (active). Turning to `CCCN(CCC)C(=O)C(CCC(=O)OCCCN1CCN(CCOC(=O)Cc2c(C)n(C(=O)c3ccc(Cl)cc3)c3ccc(OC)cc23)CC1)NC(=O)c1ccccc1` (stereo not given), the AC50 is 5.62 µM (active). Turning to `CCCCCCCCOc1ccccc1C(=O)Nc1ccc(C(=O)OCC[N+](C)(CC)CC)cc1`, the AC50 was 2.51 µM (active). On the same count and under the same terms, in the case of `COc1ccc2cc1Oc1ccc(cc1)C[C@H]1c3c(cc4c(c3Oc3cc5c(cc3OC)CCN(C)[C@@H]5C2)OCO4)CCN1C` it was 1.12 µM (active).
